Laboratory results published in publication PMC7862700, “An all-to-all approach to the identification of sequence-specific readers for epigenetic DNA modifications on cytosine”.

How the values were obtained:
Experiment in all cases: DAPPL (digital affinity profiling via proximity ligation, sequencing); 10 mM Tris-HCl pH 7.5, 50 mM NaCl, 1 mM DTT, 4% glycerol, room temperature, 30 min; GST-TFs on glutathione beads, 16-mer random dsDNA library, 0.1% formaldehyde crosslink after washing; high values mean tight binding
Settings in all cases: protein: recombinant; tags: N-terminal GST; dsDNA, one strand shown
ELK1 = biological target: T1, ELK1 (Homo sapiens, UniProt P19419 1-428)
T1 sequence: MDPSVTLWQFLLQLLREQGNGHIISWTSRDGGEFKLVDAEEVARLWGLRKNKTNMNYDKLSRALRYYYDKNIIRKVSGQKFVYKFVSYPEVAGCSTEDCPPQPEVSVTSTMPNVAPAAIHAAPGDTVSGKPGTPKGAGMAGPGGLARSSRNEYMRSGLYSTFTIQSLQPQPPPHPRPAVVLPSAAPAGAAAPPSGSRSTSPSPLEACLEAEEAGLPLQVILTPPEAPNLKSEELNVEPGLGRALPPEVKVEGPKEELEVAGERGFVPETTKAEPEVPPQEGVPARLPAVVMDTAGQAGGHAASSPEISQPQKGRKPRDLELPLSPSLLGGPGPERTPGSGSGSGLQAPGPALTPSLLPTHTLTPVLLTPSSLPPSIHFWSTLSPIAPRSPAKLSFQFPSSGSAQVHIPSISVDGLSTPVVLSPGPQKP
How it was run: (§1)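 Binding signal is defined as a hexamer's read frequency for one factor over its frequency for the tag-only sample. To obtain reads, GST-fused human transcription factors were expressed in yeast, captured on glutathione beads, barcoded with DNA and pooled with that sample. Pools met 200 nmole of a 16-mer random double-stranded DNA library in Tris/NaCl/DTT/glycerol buffer for 30 min at room temperature before washing, 0.1% formaldehyde crosslinking, proximity ligation (BsaI/T4 ligase, 1 h, 37 °C), PCR and Illumina NextSeq500 sequencing.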

GABPA = biological target: T2, GABPA (Homo sapiens, UniProt Q06546 1-454)
T2 sequence: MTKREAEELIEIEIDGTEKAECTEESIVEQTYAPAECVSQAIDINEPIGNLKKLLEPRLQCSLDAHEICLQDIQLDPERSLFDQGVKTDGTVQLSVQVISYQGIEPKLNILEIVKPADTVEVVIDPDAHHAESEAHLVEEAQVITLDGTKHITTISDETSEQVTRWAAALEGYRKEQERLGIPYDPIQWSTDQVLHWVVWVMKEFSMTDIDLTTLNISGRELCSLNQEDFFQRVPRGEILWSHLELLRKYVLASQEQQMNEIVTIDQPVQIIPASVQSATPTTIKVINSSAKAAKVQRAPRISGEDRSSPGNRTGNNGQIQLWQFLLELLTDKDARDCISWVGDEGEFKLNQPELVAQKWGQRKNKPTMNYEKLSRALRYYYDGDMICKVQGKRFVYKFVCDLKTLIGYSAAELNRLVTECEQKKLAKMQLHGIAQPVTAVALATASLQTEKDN
How it was run: as §1

ELF1 = ELF1 (Homo sapiens, UniProt P32519 1-619)
Chain of ELF1 (P32519 whole entry): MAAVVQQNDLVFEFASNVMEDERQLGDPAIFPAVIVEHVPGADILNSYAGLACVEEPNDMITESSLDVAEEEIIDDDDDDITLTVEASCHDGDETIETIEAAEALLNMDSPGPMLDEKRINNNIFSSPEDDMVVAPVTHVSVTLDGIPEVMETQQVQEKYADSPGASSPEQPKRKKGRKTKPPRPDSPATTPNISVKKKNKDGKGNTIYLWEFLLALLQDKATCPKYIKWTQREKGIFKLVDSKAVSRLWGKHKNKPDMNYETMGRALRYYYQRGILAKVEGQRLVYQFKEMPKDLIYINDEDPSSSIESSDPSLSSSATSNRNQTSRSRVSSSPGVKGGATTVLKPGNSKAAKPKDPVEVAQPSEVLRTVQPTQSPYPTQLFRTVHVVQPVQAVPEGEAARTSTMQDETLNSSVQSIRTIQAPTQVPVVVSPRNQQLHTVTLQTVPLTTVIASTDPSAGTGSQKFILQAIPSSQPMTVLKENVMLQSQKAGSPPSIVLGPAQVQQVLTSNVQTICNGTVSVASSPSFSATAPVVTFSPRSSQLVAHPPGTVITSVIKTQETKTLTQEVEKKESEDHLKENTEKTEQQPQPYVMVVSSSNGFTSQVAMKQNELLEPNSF
How it was run: as §1

EHF = biological target: T3, EHF (Homo sapiens, UniProt Q9NZC4 1-300)
T3 sequence: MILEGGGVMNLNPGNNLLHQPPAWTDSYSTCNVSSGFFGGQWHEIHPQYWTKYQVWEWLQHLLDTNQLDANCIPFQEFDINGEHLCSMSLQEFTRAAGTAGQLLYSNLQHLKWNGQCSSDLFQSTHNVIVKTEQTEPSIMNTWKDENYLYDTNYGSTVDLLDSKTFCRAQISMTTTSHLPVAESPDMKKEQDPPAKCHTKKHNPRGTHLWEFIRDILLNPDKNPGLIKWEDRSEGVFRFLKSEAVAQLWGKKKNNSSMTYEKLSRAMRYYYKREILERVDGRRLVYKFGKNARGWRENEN
How it was run: as §1

SPIB = SPIB (Homo sapiens, UniProt Q01892 1-262)
Chain of SPIB (Q01892 whole entry): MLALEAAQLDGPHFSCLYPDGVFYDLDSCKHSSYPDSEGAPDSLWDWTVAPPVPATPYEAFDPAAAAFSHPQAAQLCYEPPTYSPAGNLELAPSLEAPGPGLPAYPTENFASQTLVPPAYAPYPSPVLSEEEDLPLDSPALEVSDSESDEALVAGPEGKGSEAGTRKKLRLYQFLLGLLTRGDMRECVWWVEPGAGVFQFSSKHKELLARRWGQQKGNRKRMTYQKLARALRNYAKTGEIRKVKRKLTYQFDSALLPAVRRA
How it was run: as §1

ELK3 = biological target: T4, ELK3 (Homo sapiens, UniProt P41970 1-407)
T4 sequence: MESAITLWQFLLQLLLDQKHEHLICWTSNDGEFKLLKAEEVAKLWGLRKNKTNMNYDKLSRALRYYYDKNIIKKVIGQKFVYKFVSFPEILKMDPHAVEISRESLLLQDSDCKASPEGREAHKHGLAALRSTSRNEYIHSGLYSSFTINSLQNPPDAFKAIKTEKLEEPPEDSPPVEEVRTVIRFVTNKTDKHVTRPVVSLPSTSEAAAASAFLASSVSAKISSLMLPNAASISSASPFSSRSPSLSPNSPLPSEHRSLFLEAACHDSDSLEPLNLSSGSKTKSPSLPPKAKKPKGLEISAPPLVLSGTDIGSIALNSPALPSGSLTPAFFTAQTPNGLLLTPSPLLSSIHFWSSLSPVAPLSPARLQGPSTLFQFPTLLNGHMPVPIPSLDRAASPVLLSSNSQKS
How it was run: as §1

SPIC = biological target: T5, SPIC (Homo sapiens, UniProt Q8N5J4 1-248)
T5 sequence: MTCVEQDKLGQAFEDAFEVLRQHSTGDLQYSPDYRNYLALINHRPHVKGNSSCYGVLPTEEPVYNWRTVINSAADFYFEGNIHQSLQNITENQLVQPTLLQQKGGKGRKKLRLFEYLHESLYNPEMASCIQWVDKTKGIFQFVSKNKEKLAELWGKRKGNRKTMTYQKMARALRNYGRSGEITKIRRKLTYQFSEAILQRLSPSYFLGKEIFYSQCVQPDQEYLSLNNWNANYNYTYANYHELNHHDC
How it was run: as §1

ELF4 = ELF4 (Homo sapiens, UniProt Q99607 1-663)
Chain of ELF4 (Q99607 whole entry): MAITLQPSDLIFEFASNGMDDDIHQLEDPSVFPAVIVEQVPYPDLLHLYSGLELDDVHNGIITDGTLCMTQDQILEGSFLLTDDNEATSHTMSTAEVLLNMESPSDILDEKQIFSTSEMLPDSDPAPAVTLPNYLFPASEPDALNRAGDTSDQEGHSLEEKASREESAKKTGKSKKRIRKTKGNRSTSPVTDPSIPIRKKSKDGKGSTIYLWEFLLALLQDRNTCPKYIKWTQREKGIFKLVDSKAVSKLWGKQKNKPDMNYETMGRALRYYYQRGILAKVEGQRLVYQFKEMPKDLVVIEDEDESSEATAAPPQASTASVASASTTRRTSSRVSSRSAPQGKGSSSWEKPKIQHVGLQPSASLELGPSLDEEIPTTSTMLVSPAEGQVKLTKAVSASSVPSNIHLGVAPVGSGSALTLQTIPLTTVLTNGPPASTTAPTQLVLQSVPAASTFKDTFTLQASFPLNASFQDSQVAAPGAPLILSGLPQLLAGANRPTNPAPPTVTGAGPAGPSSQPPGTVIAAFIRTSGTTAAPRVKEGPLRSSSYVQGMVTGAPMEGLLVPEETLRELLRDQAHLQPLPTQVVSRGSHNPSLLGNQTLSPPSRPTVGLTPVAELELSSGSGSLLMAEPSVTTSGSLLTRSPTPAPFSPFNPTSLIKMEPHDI
How it was run: as §1

ELK4 = biological target: T6, ELK4 (Homo sapiens, UniProt P28324-2 1-405)
T6 sequence: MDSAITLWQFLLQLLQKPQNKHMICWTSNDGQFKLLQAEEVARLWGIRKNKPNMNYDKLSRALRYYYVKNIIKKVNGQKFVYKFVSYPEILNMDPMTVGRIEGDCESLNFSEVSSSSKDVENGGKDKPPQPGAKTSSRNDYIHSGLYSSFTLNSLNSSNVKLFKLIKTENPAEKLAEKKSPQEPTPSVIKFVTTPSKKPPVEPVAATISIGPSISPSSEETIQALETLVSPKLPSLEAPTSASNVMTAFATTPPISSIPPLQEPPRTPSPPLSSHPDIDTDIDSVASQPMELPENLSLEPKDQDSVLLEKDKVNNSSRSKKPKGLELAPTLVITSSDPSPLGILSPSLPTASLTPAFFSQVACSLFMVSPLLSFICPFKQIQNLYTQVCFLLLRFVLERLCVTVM
How it was run: as §1

ERF = biological target: T7, ERF (Homo sapiens, UniProt P50548 1-548)
T7 sequence: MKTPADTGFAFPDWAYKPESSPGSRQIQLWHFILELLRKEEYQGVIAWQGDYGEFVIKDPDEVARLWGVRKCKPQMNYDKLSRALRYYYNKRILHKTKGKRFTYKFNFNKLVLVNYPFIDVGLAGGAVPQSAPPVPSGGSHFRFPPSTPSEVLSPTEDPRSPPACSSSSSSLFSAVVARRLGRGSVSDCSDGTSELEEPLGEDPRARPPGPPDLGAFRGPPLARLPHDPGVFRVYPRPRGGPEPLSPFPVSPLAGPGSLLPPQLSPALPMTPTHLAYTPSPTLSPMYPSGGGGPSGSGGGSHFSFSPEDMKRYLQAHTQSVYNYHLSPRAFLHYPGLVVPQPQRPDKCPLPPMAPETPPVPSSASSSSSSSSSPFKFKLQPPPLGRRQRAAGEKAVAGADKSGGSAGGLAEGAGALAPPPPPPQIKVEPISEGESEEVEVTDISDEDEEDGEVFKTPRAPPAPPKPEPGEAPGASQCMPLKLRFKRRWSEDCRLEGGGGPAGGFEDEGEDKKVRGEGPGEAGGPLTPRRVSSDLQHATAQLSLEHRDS
How it was run: as §1

ETV3L = biological target: T8, ETV3L (Homo sapiens, UniProt Q6ZN32 1-361)
T8 sequence: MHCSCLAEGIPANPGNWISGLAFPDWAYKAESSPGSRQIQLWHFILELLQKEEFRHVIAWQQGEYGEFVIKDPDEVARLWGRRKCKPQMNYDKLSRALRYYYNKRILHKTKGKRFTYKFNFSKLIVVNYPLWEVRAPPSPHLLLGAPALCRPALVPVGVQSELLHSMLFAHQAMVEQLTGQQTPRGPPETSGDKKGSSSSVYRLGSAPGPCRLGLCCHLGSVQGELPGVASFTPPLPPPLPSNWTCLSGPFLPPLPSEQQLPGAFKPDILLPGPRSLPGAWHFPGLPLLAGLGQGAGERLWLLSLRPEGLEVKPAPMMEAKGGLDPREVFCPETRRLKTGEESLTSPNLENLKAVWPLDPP
How it was run: as §1

ETS2 = biological target: T9, ETS2 (Homo sapiens, UniProt P15036 1-469)
T9 sequence: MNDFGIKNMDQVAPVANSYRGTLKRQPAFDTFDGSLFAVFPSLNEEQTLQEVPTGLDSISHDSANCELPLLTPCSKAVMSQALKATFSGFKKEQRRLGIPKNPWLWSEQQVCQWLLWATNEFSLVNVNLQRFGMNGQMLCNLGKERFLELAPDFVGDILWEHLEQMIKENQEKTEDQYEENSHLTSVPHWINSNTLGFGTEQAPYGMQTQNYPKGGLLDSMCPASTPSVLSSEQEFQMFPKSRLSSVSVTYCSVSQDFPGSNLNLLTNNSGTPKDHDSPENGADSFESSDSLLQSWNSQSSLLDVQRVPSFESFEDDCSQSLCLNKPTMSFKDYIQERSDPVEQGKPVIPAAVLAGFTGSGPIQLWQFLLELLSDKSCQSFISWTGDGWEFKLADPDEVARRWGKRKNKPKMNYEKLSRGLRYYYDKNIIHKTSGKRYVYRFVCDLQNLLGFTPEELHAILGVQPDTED
How it was run: as §1

ETV3 = biological target: T10, ETV3 (Homo sapiens, UniProt P41162-2 1-143)
T10 sequence: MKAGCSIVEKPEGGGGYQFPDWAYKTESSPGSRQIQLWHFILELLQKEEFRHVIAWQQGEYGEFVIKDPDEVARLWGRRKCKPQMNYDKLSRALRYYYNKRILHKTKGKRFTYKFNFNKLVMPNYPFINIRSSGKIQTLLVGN
How it was run: as §1

TGATAG
binding signal (ELK1): 1.07 fold enrichment (6-mer frequency, TF over GST control)
binding signal (GABPA): 1.03 fold enrichment (6-mer frequency, TF over GST control)
binding signal (ELF1): 1.09 fold enrichment (6-mer frequency, TF over GST control)
binding signal (EHF): 1.01 fold enrichment (6-mer frequency, TF over GST control)
binding signal (SPIB): 1.05 fold enrichment (6-mer frequency, TF over GST control)
binding signal (ELK3): 1.09 fold enrichment (6-mer frequency, TF over GST control)
binding signal (SPIC): 1.05 fold enrichment (6-mer frequency, TF over GST control)
binding signal (ELF4): 1.03 fold enrichment (6-mer frequency, TF over GST control)
binding signal (ELK4): 1.02 fold enrichment (6-mer frequency, TF over GST control)
binding signal (ERF): 1.04 fold enrichment (6-mer frequency, TF over GST control)
binding signal (ETV3L): 1.05 fold enrichment (6-mer frequency, TF over GST control)
binding signal (ETS2): 1.06 fold enrichment (6-mer frequency, TF over GST control)
binding signal (ETV3): 1.05 fold enrichment (6-mer frequency, TF over GST control)
